# Assay outcomes as filed in PubChem.
# PNC inhibitor: perinucleolar compartment assembly inhibition; PC3M PTB-GFP, PNC prevalence imaging, 16 h; stronger effect = lower value; activity change (PNC), negative = inhibition, % at 10 µM; hit rate 3.1% among 140,000;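 active = readout at or below -70, meaning at least 70% loss of cells showing the perinucleolar compartment, a nuclear body marking cancer cells; inconclusive = readout between -30 and a set limit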;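 note: plate controls were DMSO wells for no effect and camptothecin positive control wells for full effect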
#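 Compounds are pinned in duplicate onto adhered PC3M cells stably expressing GFP-tagged PTB and incubated 16 h at 37 C. Cells are then fixed, nuclei stained with Hoechst, and PNC-positive cells counted.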
# HPGD block: HPGD (human) dehydrogenase inhibition. P15428. purified HPGD, NADH fluorescence kinetic, PGE2 substrate. Potency, µM, for inactives: top-dose activity change, negative = inhibition, hits mostly inhibitors. hit rate 4.3% among 150,000. AID 894; note: potency is the fitted concentration of half-maximal effect
# Target sequence (P15428 whole entry, looked up): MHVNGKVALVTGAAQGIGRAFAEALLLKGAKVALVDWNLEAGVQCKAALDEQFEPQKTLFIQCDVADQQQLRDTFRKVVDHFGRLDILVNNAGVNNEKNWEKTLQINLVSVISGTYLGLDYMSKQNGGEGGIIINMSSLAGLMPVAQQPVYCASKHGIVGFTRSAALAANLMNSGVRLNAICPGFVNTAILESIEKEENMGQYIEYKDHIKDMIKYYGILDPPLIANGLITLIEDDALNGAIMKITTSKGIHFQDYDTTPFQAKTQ
#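 NADH formation kinetics: reaction with 30 uM PGE2 and 1 mM NAD+ (final), 20 nM enzyme, Tris-HCl pH 8 with Tween 20, after 15 min compound preincubation at room temperature. Fluorescence change, last versus first of five reads.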
# LMNA splice mod: modulators of lamin A splicing; HeLa LMNA splicing GFP/RFP minigene ratio, 48 h; Potency, µM (top dose mostly 46.1 µM), without a hit: at the top dose ratio change, negative = inhibition, most hits filed as inhibitors; hit rate 0.01% among 200,000; active = well fitted inhibition curve with a large enough effect in the signal ratio, with a control signal flat, not every such curve was filed as active; inconclusive = small, poorly fitted or top-dose-only effect, or effect the other way, or a change in a side signal; the % refers to the signal ratio; note: potency is the fitted concentration of half-maximal effect
#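 S3 HeLa stable clones carrying a lamin A-EGFP splicing minigene plus DsRed2 were seeded at 600 cells/well in Opti-MEM with 2% FBS, pin-dosed and incubated 48 h at 37°C. Acumen cytometry (488 nm) gave the GFP/RFP total-intensity ratio.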
# 12-hLO inh: blocks human 12-lipoxygenase activity. Potency, µM (top dose mostly 57.1 µM), for inactives: at the highest dose activity change, negative = inhibition, actives largely listed as inhibitors. purified 12-hLO, xylenol orange hydroperoxide absorbance. AID 1452. hit rate 0.12% among 150,000. P18054; active = well fitted inhibition curve with a large enough effect; inconclusive = small, poorly fitted or top-dose-only effect; note: potency is the fitted concentration of half-maximal effect; nearly all actives have a fitted effect of over 55% in size
#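 Purified human 12hLO (150 nM final) was preincubated with compounds for 15 min at room temperature in 25 mM Hepes pH 7.0, 0.01% Triton X-100, then reacted with 40 uM arachidonic acid for 30 min. Hydroperoxide was detected with ferrous iron/xylenol orange.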
# ALDH1A1 inh: blocks purified human ALDH1A1 activity | P00352 | Purified ALDH1A1, NADH fluorescence, propionaldehyde substrate | Potency, µM (top dose mostly 75.3 µM), for the others: top-dose activity, negative = inhibition, most hits filed as inhibitors | hit rate 7.3% among 220,000 | AID 1030;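 note: potency is the fitted concentration of half-maximal effect; plate controls were no enzyme wells and a reference inhibitor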
# Target sequence (P00352 whole entry, looked up): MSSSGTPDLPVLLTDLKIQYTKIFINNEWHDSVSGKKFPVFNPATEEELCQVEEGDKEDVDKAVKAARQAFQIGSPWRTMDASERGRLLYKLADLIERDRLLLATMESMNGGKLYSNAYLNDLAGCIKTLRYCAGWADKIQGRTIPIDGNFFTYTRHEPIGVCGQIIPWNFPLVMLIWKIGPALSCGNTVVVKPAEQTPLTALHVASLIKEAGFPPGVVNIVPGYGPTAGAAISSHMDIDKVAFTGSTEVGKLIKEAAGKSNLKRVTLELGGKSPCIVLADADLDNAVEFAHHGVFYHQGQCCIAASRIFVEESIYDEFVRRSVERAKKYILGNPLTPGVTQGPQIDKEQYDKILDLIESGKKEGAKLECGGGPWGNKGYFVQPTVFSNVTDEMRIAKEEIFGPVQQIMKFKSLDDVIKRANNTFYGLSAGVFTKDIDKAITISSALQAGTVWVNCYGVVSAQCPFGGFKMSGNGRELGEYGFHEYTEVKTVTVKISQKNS
# Active calls of the source: *; u = inconclusive; x = no result shown; [ ] = another dose, or the depositor's remark. Rows were chosen to be rich in hits. Some 10% of all compounds tested hit in one or more screens of this group. Unless noted, calls come from the whole dose curve; as a rule, active = well fitted inhibition curve with a large enough effect (not every such curve was filed as active); inconclusive = small, poorly fitted or top-dose-only effect, or another doubt; inactive = no such curve, though single readings can be large or run the other way. Unless noted, % is set by controls: 0 for no effect and ±100 for the full control effect.
SMILES,PNC inhibitor,HPGD block,LMNA splice mod,12-hLO inh,ALDH1A1 inh
COC(=O)[C@@H]1C[C@H]1[C@@H](NC(=O)Oc1ccc(F)cc1)c1ccccc1,x,-6.3%,x,-0.2%,7.94µM*
O=C(CSc1nnc(-c2ccccc2)n1-c1ccc(Cl)cc1)NNC(=S)Nc1ccccc1,18.1,-17.6%,-16.2%,-19.2%,15.8µM*
O=C1CS(=O)(=O)C2(C(=O)N(Cc3cccc(F)c3)c3ccccc32)N1c1ccccc1 (configuration not stated),x,x,0.2%[46 µM],x,x
CC(=O)Oc1ccc(C(=O)Nc2cccc(C(=O)c3ccc(C)c(C)c3)c2)cc1,32.1,-16.1%,-6.1%,-3.5%,-1.8%
Fc1ccccc1Cn1nnc2c(NCCc3ccccn3)ncnc21,-29.7,-15.3%,7.0%,0.0%,7.94µM*
CCOCCCNC(=O)NC(CCC(C)C)c1c(-n2cccc2)sc2c1CCN(C)C2 (configuration not stated),x,x,-4.8%[46 µM],x,x
Cc1cc(C)c(-n2c(C)cc(/C=C3/NC(=O)NC3=O)c2C)c(C)c1,68.2,-19.2%,u,-9.2%,14.1µM*
CCCOc1ccc(N2C(=O)C3ON(c4ccccc4)C(CCC)C3C2=O)cc1 (configuration not stated),-3.0,-14.7%,21.1%,9.8%,17.8µM*
CCCN1CCN(C(=O)CCCn2c(C)c3cnn(-c4ccccc4)c(=O)c3c2C)CC1,7.2,-6.7%,-15.1%,-6.4%,28.2µM*
COC(=O)C(C(=O)OC)C1O[C@@]23COCCC2(C)C3c2ccccc21 (some centres not stated),x,x,x,x,-4.6%[13.5 µM]
COc1ccccc1NC(=O)N(Cc1ccco1)C1CCN(C(C)=O)CC1,x,x,9.0%[46 µM],x,x
O=C(NCCSc1ccccc1)c1ccccc1,16.9,-27.6%,-7.6%,-0.2%,-2.1%
C[C@@H](C(=O)Nc1ccc2ccccc2c1)[C@@H]1C[C@@]1(C)[C@@H](NC(=O)c1ccncc1Cl)c1ccccc1,x,-11.7%,x,2.1%,-0.5%
NS(=O)(=O)c1ccc(NC(=O)c2cc(-c3cccs3)nc3ccccc23)cc1,-115.1*,u,-17.1%,-3.8%,u
COc1ccc(NC(=O)C(C)Sc2cc(-c3ccccc3)nc(C)n2)cc1Cl (configuration not stated),x,x,12.6%[46 µM],x,x
CC(C)C[C@@H](CC(=O)N[C@@H](CCCN)CC(=O)N[C@@H]1CCNC[C@H]1C(=O)N[C@H](CC(=O)N[C@@H](CCC(=O)O)CC(=O)O)Cc1c[nH]c2ccccc12)NC(=O)[C@@H]1CCCC[C@H]1N,x,-4.6%,x,1.0%,-2.9%
Cc1nc(C/C(=N\Nc2ccccc2)c2ccc(O)cc2O)cs1,x,x,-3.1%[46 µM],x,3.16µM*
CC(C)(C)c1ccc(OCC(=O)N(c2ccccn2)C2CCCCC2)cc1,-25.7,-7.4%,-12.5%,-0.8%,-5.3%
CC1CCCCN1S(=O)(=O)c1ccc(NC(=O)c2cccc(-n3cnnn3)c2)cc1 (configuration not stated),-10.7,22.4µM*,-18.1%,-2.8%,25.1µM*
Cc1ccccc1NC(=O)CSc1nc2nccnc2c(=O)n1CCc1c[nH]c2ccccc12,x,x,-4.3%[46 µM],x,x
Cc1ccc(C(=O)CSc2nnnn2-c2ccccc2)o1,x,x,13.3%[46 µM],x,3.55µM*
NC(=O)CNC(=O)[C@@H]1CC2(CC(c3ccc(Cl)cc3)=NO2)CN1C(=O)c1ccccc1 (some centres not stated),-24.2,-18.6%,2.4%,3.7%,28.2µM*
Cc1noc(C)c1COC(=O)C(c1ccccc1)c1ccccc1,x,x,-16.5%[46 µM],x,11.2µM*
C=CCn1c(SCC(=O)c2cccs2)nc2sc(C)cc2c1=O,-17.9,u,-8.3%,-5.6%,11.2µM*
COc1ccc(CCNC(=O)CSc2nnc(-c3ccc(C)cc3)c(-c3ccc(C)cc3)n2)cc1OC,x,x,-2.8%[46 µM],x,x
SMILES,PNC inhibitor,HPGD block,LMNA splice mod,12-hLO inh,ALDH1A1 inh
C[C@H](CC(=O)O)C(C(=O)O)C(=O)O,x,0.3%,x,0.0%[11.4 µM],-2.9%[13.5 µM]
CN(Cc1ccco1)c1cc(-c2ccoc2)ncn1,x,x,1.7%,x,25.1µM*
O=C(CN1CCCC1)Nc1ccc(Oc2ccc(NC(=O)CN3CCCC3)cc2)cc1,2.3,25.1µM*,4.0%,-1.0%,-14.8%
CCOC(=O)c1c(C)[nH]c(C(=O)CN2CC(C)OC(C)C2)c1C (configuration not stated),17.6,-3.7%,-4.3%,-2.2%,7.94µM*
OCCNc1nc(-c2cccnc2)nc2ccccc12,u,u,u,-4.9%,25.1µM*
O=C(NC1CCCC1)C(c1ccccc1)N(Cc1ccc2c(c1)OCO2)C(=O)Cc1cccs1 (configuration not stated),u,-6.4%,u,-4.6%,1.0%
CCOC(=O)C1(CCCc2ccccc2)CCN(C(=O)c2ocnc2C)CC1,x,x,x,x,0.891µM*
Cc1[nH]n(-c2ccccc2)c(=O)c1C(c1ccccc1C(=O)O)c1c(C)[nH]n(-c2ccccc2)c1=O,-7.9,-1.7%,-4.0%,-3.0%,-10.4%
COC(=O)[C@H](Cc1ccccc1)NC(=O)O[C@@H]1C(=O)c2cc(OC)ccc2O[C@H]1c1cccc(OC)c1,x,-19.6%,x,x,20µM*
COc1ccccc1C(=O)NC(=S)N1CCCc2ccccc21,-11.1,8.91µM*,-7.5%,-13.2%,3.16µM*
O=C(O)c1nnsc1-c1ccc(-c2snnc2C(=O)O)cc1,x,-21.7%,x,2.9%[11.4 µM],3.98µM*
Oc1c(Cl)cccc1C=Nc1cc(C(F)(F)F)ccc1N1CCCC1,6.1,15.8µM*,u,-24.4%,1.8%
CCn1cc(C(=O)NCc2ccccc2OC)c(=O)c2cc(S(=O)(=O)N(C)C)ccc21,20.2,-20.1%,-10.3%,-1.8%,3.16µM*
CCOC(=O)N1CCC(N2CCN(S(=O)(=O)c3ccc(NC(C)=O)cc3)CC2)CC1,u,2.1%,-13.8%,-2.0%,u
CCOC(=O)C(=O)Nc1nnc(CCc2ccccc2)s1,-100.0*,-8.2%,-7.0%,-1.2%,-3.2%
COC(=O)N1CCC2(CCCN(Cc3nccs3)C2)CC1,x,-2.3%,x,-0.1%,-2.3%
CCCN(CCC)S(=O)(=O)c1ccc(N2CCCCS2(=O)=O)cc1,x,x,-3.3%[46 µM],x,x
O=C(NCc1ccc2c(c1)OCO2)c1cccc(C(=O)NCc2ccc3c(c2)OCO3)c1,7.8,-14.9%,u,-22.0%,-7.6%
O=CN1CCN(C(C(=O)NC2CCCCC2)c2cc3c(cc2[N+](=O)[O-])OCO3)CC1 (configuration not stated),x,x,-3.6%[9.22 µM],x,5.01µM*
COC(=O)NC(CC(C)=O)c1ccco1 (configuration not stated),x,x,x,x,-5.5%[13.5 µM]
NC(=O)CSc1nnc(-c2ccc(S(=O)(=O)N3CCCCC3)cc2)n1-c1ccccc1,u,-26.0%,16.6%,-3.0%,15.8µM*
COCCCNC(=O)CNC(=S)N(Cc1ccccc1F)C1CCCCC1,8.6,-4.1%,5.9%,4.0%,14.1µM*
Cc1ccc2nc(COc3ccccc3NC(=O)COc3ccccc3Cl)cc(=O)n2c1,x,x,7.4%[46 µM],x,x
COc1ccc(O)c(-c2cn[nH]c2-c2cccs2)c1,22.8,-2.2%,-12.3%,-0.7%,u
COc1ccc(CNc2ncncc2-c2ccc(C(=O)N(C)C)cc2)c(OC)c1,x,x,1.0%,x,4.1%
CC(=O)c1c(C)[nH]c(C(=O)N(C)C(c2ccccc2)c2ccccc2)c1C,x,x,x,x,17.8µM*
